Bioassay records deposited in PubChem BioAssay by National Center for Advancing Translational Sciences (NCATS).
Sampled rows, rich in hits. Any-hit rate of the full collection: about 2.3%.
GoLoco inh red: qHTS Assay for Inhibitors of RGS12 GoLoco Motif Activity (Red Fluorophore) | 0.44% of 230,000 active | Guanine nucleotide-binding protein G(i) subunit alpha-1 (Homo sapiens), P63096 | Potency, µM (doses to about 61.6 µM), inactives show at the highest dose activity, negative = inhibition, actives largely listed as inhibitors | Gai1:RGS12 GoLoco peptide FP, rhodamine, 10 min; active means well fitted inhibition curve with a large enough effect, not every such curve was filed as active; inactive means no such curve, though single readings can be large or run the other way; further: potency means the concentration at half of the fitted maximal effect; on the % scale 0 is the no-effect control and ±100 the full control effect; nearly all actives have a fitted effect of over 30% in size
HTT aggregate: qHTS Multiplex Assay to Identify Dual Action Probes in a Cell Model of Huntington: Aggregate Formation (GFP); PC12 HttQ103-GFP aggregates, Acumen cytometry, 40 h; Potency, µM (top dose mostly 46.1 µM), for the others: top-dose activity change, negative = inhibition, usual class: inhibitors; 1.1% of 220,000 active; AID 1688, 2009; further: potency means the concentration at half of the fitted maximal effect; on the % scale 0 is the no-effect control and ±100 the full control effect; nearly all actives have a fitted effect of over 60% in size
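Multiplexed with ATP-based cell death, this channel scores GFP aggregates in PC12 cells expressing inducible HTTex1-Q103-GFP. Induction used 100 nM tebufenozide; compounds were tested in concentration series.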
VDR inh: Inhibitors of the vitamin D receptor (VDR): qHTS; Vitamin D3 receptor (Homo sapiens), P11473; VDR-SRC2-3 peptide fluorescence polarization, 2 h; Potency, µM, inactives show max response, negative = inhibition, hits mostly inhibitors; 0.93% of 400,000 active; AID 504847, 2011; further: potency means the concentration at half of the fitted maximal effect; on the % scale 0 is the no-effect control and ±100 the full control effect
Target sequence (P11473 whole entry, looked up): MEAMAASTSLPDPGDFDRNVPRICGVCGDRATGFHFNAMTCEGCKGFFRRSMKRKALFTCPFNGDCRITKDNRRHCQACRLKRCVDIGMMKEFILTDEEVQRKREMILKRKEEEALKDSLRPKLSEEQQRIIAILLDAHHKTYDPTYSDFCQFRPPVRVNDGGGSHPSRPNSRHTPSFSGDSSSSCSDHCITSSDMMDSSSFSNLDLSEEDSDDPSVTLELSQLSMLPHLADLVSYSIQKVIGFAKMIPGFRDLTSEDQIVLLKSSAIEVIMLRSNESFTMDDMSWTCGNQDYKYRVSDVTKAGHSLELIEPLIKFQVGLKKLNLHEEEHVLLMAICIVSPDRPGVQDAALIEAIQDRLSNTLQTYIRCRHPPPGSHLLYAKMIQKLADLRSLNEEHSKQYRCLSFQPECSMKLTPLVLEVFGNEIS
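VDR–SRC2-3 interaction, FP format. Cmpds 23 nl via pintool, brief spin, 2 h ambient incubation.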
JMJD2E inh: qHTS Assay for Inhibitors of Human Jumonji Domain Containing 2E (JMJD2E); Lysine-specific demethylase 4E (Homo sapiens), B2RXH2; JMJD2E catalytic domain, FDH-coupled NADH fluorescence (FDH is formaldehyde dehydrogenase); Potency, µM (doses to about 57.1 µM), for inactives: top-dose activity change, negative = inhibition, most hits filed as inhibitors; 1.6% of 230,000 active; AID 2147, 2009; active means well fitted inhibition curve with a large enough effect, not every such curve was filed as active; inconclusive means small, poorly fitted or top-dose-only effect, or another doubt; inactive means no such curve, though single readings can be large or run the other way;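 further: potency means the concentration at half of the fitted maximal effect; 0% = wells with enzyme and -100% = buffer wells without enzyme; nearly all actives have a fitted effect of over 50% in size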
HTT ATP protect: qHTS Multiplex Assay to Identify Dual Action Probes in a Cell Model of Huntington: Cytoprotection (ATP). PC12 HTT-Q103 induced, cytoprotection, ATP luminescence, 40 h. Potency, µM (top dose mostly 56.4 µM), without a hit: cytoprotection (ATP increase), most hits filed as activators. 0.14% of 230,000 active. AID 1471, 2008; further: potency means the concentration at half of the fitted maximal effect; % of control where 0% means no effect; nearly all actives have a fitted effect of over 45% in size
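Compounds added alongside 100 nM tebufenozide, which induces toxic Q103 huntingtin exon 1-GFP in stable PC12 cells; surviving cells quantified by luminescent ATP measurement. Medium: phenol red-free DMEM, 5% equine and 5% calf serum.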
Coupling enz: qHTS Assay for Inhibitors of Fructose-1,6-bisphosphate Aldolase from Giardia Lamblia: Coupling assay counterscreen; AID 2472, 2010; 0.67% of 290,000 active; activity change, negative = inhibition, % at 58.2 µM, hits read low; coupling enzyme system counterscreen, AmpLite Red fluorescence; in the data active means activity change below about -30%; further: on the % scale 0 is the no-effect control and ±100 the full control effect
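Counterscreen lacking aldolase: glyceraldehyde-3-phosphate coupling-enzyme reagent preincubated 10 min at RT with compound (at 57.5 uM final), then substrate/coupling system with AmpLite Red added; fluorescence read at 525/598 nm after 20 min RT.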
VDR confirm: qHTS for Inhibitors of the vitamin D receptor (VDR): Hit Validation in Primary Screen; shares compounds with VDR inh; VDR-coactivator inhibition assay, qHTS confirmation; Potency, µM, usual class: inhibitors; 89% of 840 active; further: potency means the concentration at half of the fitted maximal effect
VDR FP: qHTS for Inhibitors of the vitamin D receptor (VDR): Hit Validation using a Fluorescein Assay; shares compounds with VDR inh; VDR-coactivator binding, fluorescein fluorescence polarization; Potency, µM (titrated, usually from 57.1 µM), for the others: at the highest dose activity change, negative = inhibition, most hits filed as inhibitors; 48% of 840 active; further: potency means the concentration at half of the fitted maximal effect
VDR bla: qHTS for Inhibitors of the vitamin D receptor (VDR): Hit Validation using a Beta-Lactamase Assay; Potency, µM (titrated, usually from 46.1 µM), for the others: top-dose activity change, negative = inhibition, usual class: inhibitors; VDR beta-lactamase reporter cells, FRET ratio; cells co-treated with VDR agonist LG190178; shares compounds with VDR inh; 23% of 840 active; further: potency means the concentration at half of the fitted maximal effect; on the % scale 0 is the no-effect control and ±100 the full control effect
VDR viability: qHTS for Inhibitors of the vitamin D receptor (VDR): Hit Validation using a Cytotoxicity Assay. AID 602204, 2012. shares compounds with VDR inh. cytotoxicity counter-screen, cell viability, qHTS. 18% of 840 active. Potency, µM (doses to about 48.3 µM), for the others: at the top dose activity change, negative = cytotoxicity, most hits filed as cytotoxic;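 further: potency means the concentration at half of the fitted maximal effect; plate controls were DMSO for no effect and high-concentration cycloheximide for full effect; nearly all actives have a fitted effect of over 75% in size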
Numbers without * were called inactive; [ ] = another dose, or the depositor's remark. Unless noted, the call rests on the fitted dose curve; in most records, active means well fitted curve in the direction sought with a large enough effect; inconclusive means small, poorly fitted or top-dose-only effect, or another doubt; inactive means no such curve, though single readings can be large; an effect the other way counts as inactive or inconclusive.

Screening CCOC(=O)C1=C(Cc2ccc(Cl)cc2)C(=O)c2ccccc2C1=O returned GoLoco inh red -20.0%, HTT aggregate 19.2%, VDR inh 6.31µM*, JMJD2E inh inconclusive, HTT ATP protect -70.3%, Coupling enz -36.7*, VDR confirm 1.78*, VDR FP inconclusive, VDR bla 23.1µM* and VDR viability inconclusive.
Screening COc1cc2c(C)c3c4c(cc(OC)c(OC)c4c2cc1OC)CCN3C returned GoLoco inh red 2.5%, VDR inh inconclusive, JMJD2E inh inconclusive, HTT ATP protect 7.2%[1.9 µM] and Coupling enz -12.5.
Screening [O-]/[N+](=C\c1ccncc1)c1ccc(Br)cc1 returned GoLoco inh red 0.5%, HTT aggregate 1.7%, VDR inh 44.7µM*, JMJD2E inh -6.3%, HTT ATP protect -13.7%, Coupling enz -5.5, VDR confirm 9.47*, VDR FP inconclusive, VDR bla 6.0% and VDR viability 2.0%.
O=C1C(Cl)=C(NC(=O)c2ccccc2)C(=O)C(Cl)=C1NC(=O)c1ccccc1 was read as VDR inh 35.5µM*, Coupling enz -29.1, VDR confirm 4.23*, VDR FP inconclusive, VDR bla 3.66µM* and VDR viability 11.6µM*.
`CCOc1ccc(Cl)cc1C(c1c(C)[nH][nH]c1=O)c1c(C)[nH][nH]c1=O` gave VDR inh -0.6% and Coupling enz 1.0.
CCC(=O)n1nc(-c2ccco2)nc1SCc1ccccc1 was read as GoLoco inh red 1.7%, HTT aggregate -10.8%, VDR inh -7.9%, JMJD2E inh 0.9%, HTT ATP protect -53.4% and Coupling enz 0.2.
`COC/C=C/C1=CC2=CC(=O)C(C)(OC(=O)c3ccc(Cl)nc3)C(=O)C2=CO1` (stereo unspecified) gave GoLoco inh red 18.9%, VDR inh -25.6%, JMJD2E inh -19.3%, HTT ATP protect 4.9% and Coupling enz 2.2.
Cc1ccsc1C(=O)OCc1nc2ccsc2c(=O)[nH]1 was read as VDR inh -19.1%.
Screening CCCNC(=O)c1ccc2c(c1)N=C(CCC)c1ccccc1S2 returned VDR inh -2.6%.
Screening CSc1nc(N)c2cn[nH]c2n1 returned VDR inh -14.0%.
For CCOc1cc(C2C(C#N)=C(N)SC(N)=C2C#N)ccc1OCCN1CCOCC1 the results were GoLoco inh red 98.8%, HTT aggregate inconclusive, VDR inh inconclusive, JMJD2E inh -25.5%, HTT ATP protect -17.9%[0.074 µM] and Coupling enz -25.3.
For Cc1ccc(C2=Nc3ccccc3SC(c3cccc([N+](=O)[O-])c3)C2)cc1 (stereo unspecified) the results were GoLoco inh red 6.3%, HTT aggregate 19.2%[9.22 µM], VDR inh -29.3%, JMJD2E inh inconclusive, HTT ATP protect 32.2%[10 µM] and Coupling enz -16.3.
For c1ccc(OCc2nn3c(Cn4nnc5ccccc54)nnc3s2)cc1 the results were GoLoco inh red -5.3%, HTT aggregate 9.8%, VDR inh inconclusive, JMJD2E inh -29.5%, HTT ATP protect -14.6%, Coupling enz 3.0, VDR confirm 22.4*, VDR FP 8.91µM*, VDR bla 2.5% and VDR viability -14.2%.
`OCCN1CCN(c2nc(-c3ccccc3)c3cc(Br)ccc3n2)CC1` gave VDR inh -5.5% and Coupling enz 3.5.
`OC[C@H]1O[C@@H](O[C@@H]2OC=C[C@H]3[C@H](O)[C@@H]4O[C@]4(CO)[C@@H]23)[C@H](O)[C@@H](O)[C@@H]1O` gave VDR inh 7.4% and Coupling enz 7.1.
CC1=NN(c2ccccc2)C(=O)/C1=C\C=C\c1ccccc1 was read as GoLoco inh red 4.6%, HTT aggregate -0.6%[9.22 µM], VDR inh 39.8µM*, JMJD2E inh -13.1%, HTT ATP protect -10.1%[10 µM], Coupling enz 1.7, VDR confirm 18.9*, VDR FP inconclusive, VDR bla inconclusive and VDR viability -25.3%.
`O=C1NN(c2ccccc2)C(=O)/C1=C\c1cccc(OC(=O)c2cccs2)c1` gave GoLoco inh red -22.2%, HTT aggregate 24.5%, VDR inh 50.1µM*, JMJD2E inh -4.7%, HTT ATP protect -7.7%, Coupling enz 4.6, VDR confirm 8.44*, VDR FP inconclusive, VDR bla inconclusive and VDR viability inconclusive.
For O=C(/C=C/c1ccc(F)cc1)c1ccccc1Br the results were GoLoco inh red 65.1%, HTT aggregate -8.2%, VDR inh 31.6µM*, JMJD2E inh -0.9%, HTT ATP protect 6.7%[10 µM], Coupling enz 1.8, VDR confirm 11.9*, VDR FP inconclusive, VDR bla inconclusive and VDR viability inconclusive.
CCOC(=O)c1sc(NC(=O)CSc2nccc(C)n2)c(C#N)c1C was read as GoLoco inh red -12.2%, HTT aggregate 12.1%, VDR inh 0.6%, JMJD2E inh 1.2%, HTT ATP protect 0.1% and Coupling enz 3.7.
